In the library only some 7.4% were active in any assay of this set; here they are far more common.
ELG1 genotoxic: qHTS screen for small molecules that induce genotoxicity in human embryonic kidney (HEK293T) cells expressing luciferase-tagged ELG1. Potency, µM (doses to about 46 µM), usual class: activators. actives 1.3% (n = 330,000). HEK293T ELG1-luciferase reporter, luminescence, 16 h; also: nearly all actives have a fitted effect of over 60% in size
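Screening used a luciferase reporter fused to human ELG1 in HEK293T cells. Luminescence was read on a CCD plate imager after 16 hr exposure and 30 min ONE-Glo incubation.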
FLuc modulator: qHTS profiling assay for firefly luciferase inhibitor/activator using purifed enzyme and Km concentrations of substrates (counterscreen for miR-21 project) | Potency, µM (doses to about 57.5 µM), usual class: inhibitors | actives 6.9% (n = 360,000) | purified FLuc, Km substrates, luminescence inhibition | AID 588342, 2011 | Luciferin 4-monooxygenase (Photinus pyralis), P08659; also: nearly all actives have a fitted effect of over 55% in size
Target sequence (P08659 whole entry, looked up): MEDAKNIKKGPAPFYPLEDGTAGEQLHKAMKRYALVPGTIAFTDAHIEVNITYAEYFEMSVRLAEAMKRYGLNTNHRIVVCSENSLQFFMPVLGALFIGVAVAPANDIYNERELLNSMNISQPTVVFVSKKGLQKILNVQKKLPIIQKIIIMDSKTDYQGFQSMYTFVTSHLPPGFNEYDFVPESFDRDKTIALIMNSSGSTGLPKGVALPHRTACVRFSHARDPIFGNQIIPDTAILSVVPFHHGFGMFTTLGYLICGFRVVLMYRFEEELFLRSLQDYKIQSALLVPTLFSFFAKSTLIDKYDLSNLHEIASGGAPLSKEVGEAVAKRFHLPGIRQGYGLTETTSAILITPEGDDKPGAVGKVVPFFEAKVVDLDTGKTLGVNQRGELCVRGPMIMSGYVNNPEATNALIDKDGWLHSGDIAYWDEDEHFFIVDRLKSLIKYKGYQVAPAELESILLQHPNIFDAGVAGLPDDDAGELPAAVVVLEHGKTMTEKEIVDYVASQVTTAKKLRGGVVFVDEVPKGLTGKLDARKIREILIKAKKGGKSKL
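Purified P. pyralis luciferase (10nM final) with 10uM D-luciferin and 10uM ATP (Km levels) in 50mM Tris acetate pH 7.5, 10mM Mg acetate, 0.01% Tween-20, 0.05% BSA; qHTS 6-point titration, ~60 µM downward; luminescence read.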
SMN2 splice up: qHTS Assay for Enhancers of SMN2 Splice Variant Expression. HEK293 SMN2-luciferase splicing reporter, luminescence, 30-36 h. Potency, µM (doses to about 46.1 µM), actives largely listed as activators. actives 2.8% (n = 210,000). AID 1458, 2008; also: nearly all actives have a fitted effect of over 55% in size
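qHTS luciferase splicing reporter: luminescence rises when SMN2 exon 7 is included in transfected HEK293 cells. Compound exposure lasted 30-36 h at 37C, with 4.5 mM final sodium butyrate as control, followed by a ONE-Glo read.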
KinaseGlo FLuc: Counterscreen for Luciferase (Kinase-Glo TM) Inhibition | Kinase-Glo luciferase, ATP luminescence, 8 min | Potency, µM (titrated, usually from 38.3 µM), usual class: inhibitors | actives 0.28% (n = 200,000); also: nearly all actives have a fitted effect of over 60% in size
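Luminescence was the read-out, taken after 8-minute incubation at ambient temperature. Luciferase turned over luciferin with 10 uM ATP in imidazole pH 7.2 buffer containing KCl, MgCl2, Tween 20 and BSA.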
Rab9 promoter act: qHTS Assay for Rab9 Promoter Activators; AID 485297, 2010; Huh7 Rab9 promoter-luciferase reporter, luminescence, 24 h; actives 2.8% (n = 320,000); Potency, µM (highest dose often 9.22 µM), usual class: activators; also: nearly all actives have a fitted effect of over 60% in size
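Using Huh7 cells stably transfected with Rab9 promoter–luciferase, compounds were incubated 24 h at 37 °C, 5% CO2; luciferase luminescence was read 10 min after reagent addition.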
NPC1 promoter act: qHTS Assay for NPC1 Promoter Activators. Huh7 NPC1 promoter luciferase reporter, 24 h. Potency, µM (series often up to 9.22 µM), hits mostly activators. actives 2.4% (n = 320,000). AID 485313, 2010; also: nearly all actives have a fitted effect of over 60% in size
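Huh7 reporter cells (NPC1 promoter driving luciferase) are dosed with compound for 24 h at 37 °C, 5% CO2; luciferase detection reagent is then added and luminescence measured after 10 min at ambient temperature.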
Each line names hits and unclear results; the compound was inactive in the other large screens. Calls follow the shape of the dose curve; as a rule, active = well fitted curve in the direction sought with a large enough effect; inconclusive = small, poorly fitted or top-dose-only effect, or another doubt; inactive = no such curve, though single readings can be large; an effect the other way counts as inactive or inconclusive.

Cc1cc(N/N=C/c2ccccc2F)nc(NCc2ccccc2)n1	FLuc modulator 15µM (no result: SMN2 splice up, KinaseGlo FLuc)
CCc1ccc(S(=O)(=O)c2cn(C)c3ccc(C)cc3c2=O)cc1	none (no result: ELG1 genotoxic, KinaseGlo FLuc, Rab9 promoter act, NPC1 promoter act)
O=C(COC(=O)c1n[nH]c2ccccc12)c1ccc(F)c(F)c1	FLuc modulator 9.5µM (no result: SMN2 splice up, KinaseGlo FLuc)
CS(=O)(=O)Nc1ccccc1C(=O)Nc1ccc2c(c1)OCCO2	ELG1 genotoxic inconclusive, FLuc modulator 12µM
Brc1cc(Br)c2nc(-c3cccs3)ccc2c1	ELG1 genotoxic 11.2µM, FLuc modulator 9.53µM, SMN2 splice up 11.2µM, Rab9 promoter act inconclusive
Cc1ccc(C)c(NC(=O)CSc2ncc(S(=O)(=O)c3ccc(C)c(Cl)c3)c(=O)[nH]2)c1	FLuc modulator 10.7µM (no result: ELG1 genotoxic, SMN2 splice up, KinaseGlo FLuc, Rab9 promoter act, NPC1 promoter act)
C=CCn1c(SCc2csc(-c3ccc(C)cc3)n2)nnc1-c1ccccc1OC	FLuc modulator 21µM (no result: SMN2 splice up, KinaseGlo FLuc)
O=c1cc(CCl)nc2sc3ccccc3n12	none
O=C(NCc1ccccc1F)c1cccc(NC(=O)N2CCSc3ncccc32)c1	none (no result: ELG1 genotoxic, SMN2 splice up, KinaseGlo FLuc, Rab9 promoter act, NPC1 promoter act)
CCOC(=O)c1ccc(NC(=O)c2cc3ccccc3o2)cc1	FLuc modulator 9.5µM, Rab9 promoter act inconclusive, NPC1 promoter act inconclusive
CCOC(=O)C(C(=O)OCC)N(C#N)c1nc(SC)nc(N(C)C)n1	none
COc1ccc(-c2nc3c4ccccc4ccn3c2C=O)cc1	none
O=C(Nc1cccc(O)c1)c1noc2c1CCc1ccccc1-2	ELG1 genotoxic 1.2µM, FLuc modulator 0.48µM, SMN2 splice up inconclusive, KinaseGlo FLuc 14µM, Rab9 promoter act inconclusive, NPC1 promoter act inconclusive
COc1ccc(CNC(=O)c2ccc(S(=O)(=O)NCc3ccco3)cc2)cc1	none (no result: FLuc modulator, SMN2 splice up, KinaseGlo FLuc)
O=C(Nc1ccc2nc(SCC(=O)N3CCOCC3)sc2c1)c1ccccc1Cl	FLuc modulator 21µM (no result: ELG1 genotoxic, SMN2 splice up, KinaseGlo FLuc, Rab9 promoter act, NPC1 promoter act)
C[C@@H]1CN([C@H](C)CO)C(=O)c2cccc(NC(=O)Nc3ccc(F)cc3)c2O[C@H]1CN(C)C(=O)Nc1ccc(C(F)(F)F)cc1	none (no result: FLuc modulator, SMN2 splice up, KinaseGlo FLuc, Rab9 promoter act, NPC1 promoter act)
Cn1c(NCc2c[nH]c3ccccc23)nc2ccccc21	FLuc modulator 9.53µM, SMN2 splice up 11.2µM, Rab9 promoter act 2µM, NPC1 promoter act 2.24µM
O=C(COc1ccccc1)N1CCN(c2ccccc2)CC1	none
N#Cc1ccc(CN2CCN(C(=O)CCNS(=O)(=O)c3ccc(F)c(Cl)c3)CC2)cc1	none (no result: SMN2 splice up, KinaseGlo FLuc)
O=C(CSc1nc2ccccc2[nH]1)Nc1ccc(F)cc1	none
CCOc1ccc(S(=O)(=O)N2CCC(C(=O)NCCc3ccc(S(N)(=O)=O)cc3)CC2)cc1	none (no result: SMN2 splice up, KinaseGlo FLuc)
N/C(=N\OC(=O)CCC1CCCC1)c1ccc(Br)cc1	FLuc modulator inconclusive (no result: SMN2 splice up, KinaseGlo FLuc)
N#Cc1c(/N=C/c2ccc(-c3ccccc3C(=O)O)o2)sc2c1CCCC2	ELG1 genotoxic 14.6µM, FLuc modulator 0.757µM, Rab9 promoter act 0.708µM, NPC1 promoter act 1.78µM (no result: SMN2 splice up, KinaseGlo FLuc)
O=C(NCc1ccc(F)cc1)c1ccccc1OCc1ccccc1	none
N/C(=N\OC(=O)c1cccc([N+](=O)[O-])c1)c1ccccn1	FLuc modulator 5.4µM, SMN2 splice up 14µM, KinaseGlo FLuc 13µM, Rab9 promoter act 3.5µM, NPC1 promoter act inconclusive
Cc1nc(SCC(=O)NC2(C#N)CCCC2)n(CC(C)C)c1C	none (no result: SMN2 splice up, KinaseGlo FLuc)
COc1ccc(OC)c(NC(=O)N2CCC(CN3CCCCC3)CC2)c1	none (no result: ELG1 genotoxic, SMN2 splice up, KinaseGlo FLuc, Rab9 promoter act, NPC1 promoter act)
Cc1ccc(OCCN2C(=O)c3ccccc3C2=O)cc1	ELG1 genotoxic inconclusive, FLuc modulator inconclusive
COc1ccc2[nH]c(C(=O)Nc3cccc(C)n3)cc2c1	ELG1 genotoxic inconclusive, FLuc modulator 1.2µM, Rab9 promoter act 0.5µM, NPC1 promoter act 0.63µM (no result: SMN2 splice up, KinaseGlo FLuc)
CCS(=O)(=O)Nc1cc(-c2nc3cccnc3s2)ccc1C	ELG1 genotoxic 2.9µM, FLuc modulator 9.5µM, SMN2 splice up 11µM, NPC1 promoter act 3.5µM
Cc1ccc(-c2cnc(-c3ccccc3C(=O)O)o2)cc1	ELG1 genotoxic inconclusive, FLuc modulator 13µM, Rab9 promoter act inconclusive, NPC1 promoter act inconclusive (no result: SMN2 splice up, KinaseGlo FLuc)

Screening results deposited in PubChem BioAssay by National Center for Advancing Translational Sciences (NCATS).
